Assay outcomes as filed in PubChem.
H9c2 protect: myocardial damage modulation in H9c2 cells. 360,000 compounds, 0.63% hits. H9c2 cardiomyocytes, H2O2 injury protection, ATPLite, 2 h. AID 588492. protection from H2O2 cell death, % at 20 µM;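 active means compounds giving at least 50% protection of heart cells from peroxide-induced death in the single-dose screen, raw or plate-pattern-corrected value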
iPSC survival up: hiPSC single-cell survival enhancement; ATPlite luminescence; 100% = ROCK inhibitor wells, 0% = DMSO; 360,000 compounds, 0.044% hits; survival enhancement, % at 20 µM; AID 602274; in the data active means survival enhancement above about 18%;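 further: cells exposed to compounds for 16 hours before the ATP read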
ABCB6 inh MLPCN: inhibitors of human ABC transporter ABCB6; Q9NP58; K562-ABCB6 porphyrin accumulation, flow cytometry, 1 h; stronger effect = lower value; fluorescence ratio to DMSO, % at 10 µM; 360,000 compounds, 0.19% hits; AID 602162;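 active means fluorescence ratio to DMSO below 75%, the collection mean minus 3 SD; inconclusive means too few cells collected in the well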;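 further: signal is porphyrin accumulated inside mitochondria; lower ratio means ABCB6 inhibition with less porphyrin fluorescence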
Myeloid diff 2: myeloid differentiation induction; ER-HoxA9 myeloid progenitors, lysozyme-GFP differentiation, flow cytometry; calls only at 10 µM; 360,000 compounds, 1% hits;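 active means normalized GFP-positive differentiation at or above the plate's own cutoff, the solvent-only control mean plus 3 SD; inconclusive means no clear call, values can overlap the other calls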;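 further: cells exposed to compound for four days before flow analysis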
beta cell repl: MIN6 beta-cell proliferation induction | MIN6 cells proliferation, ATPlite luminescence, 48 h; cells starved in 0.2% serum; 100% = growth in 10% serum | proliferation, % at 10 µM | 330,000 compounds, 0.29% hits;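 active means compounds whose signal lies at least 3.5 SD above the mean of all wells on their plate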
ABCB6 blocker 1: inhibitors of human ABC transporter ABCB6; ratio response (% of DMSO), % at 10 µM; 700 tested, under 10 active; K562-ABCB6 porphyrin accumulation, flow cytometry, 1 h; stronger effect = lower value; shares compounds with ABCB6 inh MLPCN; AID 602430;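 active means repeat-averaged ratio response below 75% of DMSO, the collection mean minus 3 SD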;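 further: median porphyrin fluorescence at 575 nm with 488 nm excitation from mitochondria; lower ratio means less porphyrin signal so ABCB6 inhibition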
Large screens that a line does not name were inactive (follow-up assays come after a bar, where shown). This is a sample that favours compounds with a hit; in the whole collection about 2.2% have one here.

CCc1cc(=O)oc2c(C)c(OCC(=O)N3CCCc4ccccc43)ccc12	ABCB6 inh MLPCN 74 | ABCB6 blocker 1 inactive
COCCOC(=O)c1[nH]c2c(c1C)C(=O)CC(c1cc(OC)c(OC)c(OC)c1)C2 (configuration not stated)	ABCB6 inh MLPCN 71 | ABCB6 blocker 1 inactive
O=C(Nc1cccc([N+](=O)[O-])c1)N1CCCc2ccccc21	none
CCOc1ccc2nc(NC(=O)C3=NN(c4ccccc4)C(=O)CC3)sc2c1	ABCB6 inh MLPCN 74 | ABCB6 blocker 1 inactive
Cc1ncc([N+](=O)[O-])n1CCOC(=O)NC(NCc1ccccc1)C(Cl)(Cl)Cl (configuration not stated)	none
Cc1c(C(=O)Nc2ccccc2F)sc2nc3n(c(=O)c12)CCC3	none | ABCB6 blocker 1 inactive
O=C(Nc1ccc(Cn2cccn2)cc1)c1ccc(COc2ccc(Br)cc2)cc1	ABCB6 inh MLPCN 72 | ABCB6 blocker 1 inactive
Nn1cnnc1SCC(=O)Nc1ccc2c(c1)OCCO2	none
Cc1ccc(NC(=O)c2sc3ncn(CC(=O)N4CCOCC4)c(=O)c3c2C)c(Br)c1	none | ABCB6 blocker 1 inactive
COc1ccc(CN(CCCN2CCOCC2)C(=O)Nc2ccccc2)cc1OC	ABCB6 inh MLPCN 68 | ABCB6 blocker 1 inactive
COc1ccc(N(Cc2cc3cccc(C)c3[nH]c2=O)S(=O)(=O)c2ccc(Cl)cc2)cc1	Myeloid diff 2 inconclusive
CC1(C(=O)NS(=O)(=O)Cc2ccccc2)CCN1C(=O)C/C=C/c1ccccc1 (configuration not stated)	none (no result: beta cell repl)
COc1ccc(C(=O)OCC(=O)c2c(N)n(C)c(=O)n(C)c2=O)cc1OC	none
Cc1cccc(-n2c(C)cc(/C=N/NC(=O)c3ccc(CN4CCOCC4)cc3)c2C)c1	none
O=C1/C(=C/c2cccnc2)SC(=S)N1c1ccccc1	none
COc1ccc(NC(C)=O)c(C)c1	none
COc1ccc(N2CCN(C(=O)c3cc(-c4ccc(F)cc4)[nH]c3C)CC2)cc1	ABCB6 inh MLPCN 71 | ABCB6 blocker 1 inactive
Cc1ccc(S(=O)(=O)CCC#N)cc1	ABCB6 inh MLPCN 19 | ABCB6 blocker 1 inactive
Cc1ncc([N+](=O)[O-])n1CC(=O)Nc1cc(Cl)ccc1Cl	ABCB6 inh MLPCN 10 | ABCB6 blocker 1 inactive
O=C(c1cc(COc2cccc(C(F)(F)F)c2)on1)N1C[C@H]2CC[C@H]1C2	none
Cc1cccc(N2C(=O)c3cccc4c(N)ccc(c34)C2=O)c1	none
Cc1ccc(-c2nc(N/N=C/c3ccccc3[N+](=O)[O-])c3ccccc3n2)cc1	ABCB6 inh MLPCN 74, Myeloid diff 2 active | ABCB6 blocker 1 inactive
CCc1cccc(NC(=O)c2sc3nc4n(c(=O)c3c2C)CCC4)c1	none | ABCB6 blocker 1 inactive
CC1(C(=O)NS(=O)(=O)c2ccc(C#N)cc2)CCN1C(=O)Cc1cccc2ccccc12 (configuration not stated)	ABCB6 inh MLPCN 65 (no result: beta cell repl) | ABCB6 blocker 1 inactive
CC[C@@H]1CC=C[C@H]2[C@H]1C(=O)N(Cc1ccccc1)[C@H]2c1cc(C)ccc1F	none (no result: H9c2 protect, iPSC survival up, ABCB6 inh MLPCN, Myeloid diff 2)
CCCn1nc(C(=O)Nc2nnc(C3CC3)s2)c2ccccc2c1=O	none
Cc1nc2c(C(=O)N3CCN(C)CC3)cnn2c(C)c1Cc1ccc(Cl)cc1	none | ABCB6 blocker 1 inactive
CC(Oc1ccc(F)cc1)C(=O)N(Cc1ccccc1)c1c(N)n(Cc2ccccc2)c(=O)[nH]c1=O (configuration not stated)	none
CC1(C(=O)NS(=O)(=O)c2cccc(C#N)c2)CCN1C(=O)Cc1ccccc1Cl (configuration not stated)	none (no result: beta cell repl) | ABCB6 blocker 1 inactive
COc1ccc(NC(=O)COC(=O)CCCC2=NS(=O)(=O)c3ccccc3N2)cc1	Myeloid diff 2 inconclusive | ABCB6 blocker 1 inactive
Cc1ccc(S(=O)(=O)C2(C(=O)N3CCN(c4ccccc4F)CC3)CC2)cc1	ABCB6 inh MLPCN 72 | ABCB6 blocker 1 inactive
Cc1cc(NC(=O)CSc2nnnn2-c2ccc(C)c(Cl)c2)no1	ABCB6 inh MLPCN 72 | ABCB6 blocker 1 inactive
O=C(NCc1ccccc1Cl)C1CCCN(C(=O)Nc2ccc(F)cc2)C1 (configuration not stated)	none
O=C(CCl)Nc1cccc(Oc2ccccc2)c1	none
CC(C)=CCc1c(O)ccc(C(=O)Cc2ccccc2)c1O	ABCB6 inh MLPCN 64 | ABCB6 blocker 1 inactive
CCCN(CCC)CCCNC(=O)c1cc2cc3ccc(Cl)cc3nc2o1	ABCB6 inh MLPCN 73 | ABCB6 blocker 1 inactive
CC(=O)n1cc([C@@H]2C=C(C(=O)N3CCN(C)CC3)O[C@H](OCc3ccc(CO)cc3)C2)c2ccccc21	none
COc1cc(NC(=O)c2sc3ncn(CC(=O)N4CCCCC4C)c(=O)c3c2C)cc(OC)c1OC (configuration not stated)	none (no result: beta cell repl) | ABCB6 blocker 1 inactive
COC(=O)[C@@H]1C[C@@]2(O)[C@H](O)[C@H](O)[C@H](O)C[C@H]2N1Cc1ccc(C(F)(F)F)cc1	ABCB6 inh MLPCN 72 | ABCB6 blocker 1 inactive
O=C(NCC1CC1)c1onc(CSc2ccc(F)c(F)c2)c1C(=O)NCC1CC1	none
Cc1noc(C)c1CSc1ccc(Br)cc1	ABCB6 inh MLPCN 71 | ABCB6 blocker 1 inactive
COc1ccc(NC(=O)C2CCCN2S(=O)(=O)c2ccc(C)cc2)cc1 (configuration not stated)	ABCB6 inh MLPCN 45 | ABCB6 blocker 1 inactive
Cc1ccc(C(=O)Nc2cc(Cl)ccc2Oc2ccccc2)cc1[N+](=O)[O-]	none
CCOC(=O)N1CCC(N2Cc3cccc(C(=O)NCc4ccccn4)c3C2=O)CC1	ABCB6 inh MLPCN 73 | ABCB6 blocker 1 inactive
O=C(CCCc1ccccc1)Nc1cccc([N+](=O)[O-])c1	none
CCCC(C(=O)NC1CCCC1)N(Cc1ccccc1)C(=O)c1snc(C(N)=O)c1N (configuration not stated)	ABCB6 inh MLPCN 67 | ABCB6 blocker 1 inactive
COc1ccc(S(=O)(=O)NC(=O)C2(C)CCN2C(=O)Cc2cccc3ccccc23)cc1 (configuration not stated)	none (no result: beta cell repl) | ABCB6 blocker 1 inactive
CCOC(=O)C1=C(C)NC(C)=C(C(=O)OCC)C1C(=O)OCC(=O)N(C)Cc1ccccc1	ABCB6 inh MLPCN 74 | ABCB6 blocker 1 inactive
Cc1ccc(C(=O)Nc2cc(C)nn2CCC#N)cc1	ABCB6 inh MLPCN 74 | ABCB6 blocker 1 inactive
Cc1ccc(CN(C(=O)c2csnn2)C(C(=O)NC2CCCC2)c2ccco2)cc1 (configuration not stated)	ABCB6 inh MLPCN 73 | ABCB6 blocker 1 inactive
CC(=O)N(c1ccc2oc(=O)sc2c1)S(=O)(=O)c1ccc(C(=O)O)cc1	none
CN(CC(=O)Nc1ccc(F)cc1)C(=O)COC(=O)COc1ccc(C#N)cc1	ABCB6 inh MLPCN 68 | ABCB6 blocker 1 inactive
NC(=O)c1cc2c(s1)-c1cc(Cl)ccc1SC2	none
COc1ccccc1-c1nnc(SC/C(O)=C(\C#N)c2nc3ccccc3[nH]2)n1C1CCCCC1	ABCB6 inh MLPCN 71 | ABCB6 blocker 1 inactive
CC(C)[C@H](NC(=O)c1ccccc1F)C(=O)OCC(=O)Nc1sccc1C(N)=O	none
